Drawing on PubChem BioAssay (NCI), this text covers growth for 14 molecules.

About 83,000 compounds went through this panel and 20% of them were active in at least one assay; those are over-represented in the sample as a whole.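 Negative percent growth values reflect cell death: -40 means 40% of the cells present at the start died, and -100 means all died.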 Values without a mark were called inactive. The source made the active and inactive calls. The calls were made as follows: active = growth percent below 10; inactive = the rest.

For the test, the system named is RXF 393 renal. Nature of the test: NCI-60 one-dose screen, 48 h (100 = growth as untreated, 0 = no growth, -100 = all killed). The following applies: 10 µM unless noted.
As to `COc1ccc(/C(C)=N/NS(=O)(=O)c2ccc(C)cc2)cc1OC`, the growth is 115%.

In the case of `C[C@@H]1C(=O)N(C[C@@H](Cc2ccccc2)NC(=O)OCc2ccccc2)[C@]1(Cc1ccccc1)C(=O)OCc1ccccc1`, the growth is 34.8%.

`NC(=Nc1ccc(N)cc1)C(N)=Nc1ccc(N)cc1`: the growth was 84.1%.

Regarding `N#Cc1c(NC(=O)c2ccccc2I)sc2c1CCCC2`, the growth was -10.4% (active).

For the molecule `Cc1ccc(Nc2ccc(Nc3ccc(C)cc3S(=O)(=O)O)c3c2C(=O)c2ccccc2C3=O)c(S(=O)(=O)O)c1`, the growth is 107%.

In the case of `C=C1C(=O)O[C@H]2[C@H]1CC/C(Cn1cc(CNCCc3c[nH]c4ccc(Cl)cc34)nn1)=C\CC[C@@]1(C)O[C@@H]21`, the growth was 16%.

On to `Cn1cc(Nc2nccc(-c3ccc(N4CCCC4)c(C#N)c3)n2)cn1`, for which the growth is 43.9%.

Take `CSc1ncc(C)c(Nc2ccc(Cl)cc2)n1`: the growth is 114%.

As for `COc1cc(/C=C2\C=C(c3ccccc3)N(CCc3ccccc3)C2=O)cc(OC)c1OC`, the growth is 72.3%.

Consider `O=c1cc(-c2ccc(OCc3ccccc3)cc2)oc2c(I)c(OCc3ccccc3)cc(OCc3ccccc3)c12`, for which the growth is 139%.

Consider `CC(=O)Nc1nccs1`, for which the growth was 98.6%.

For the molecule `N[C@H]1CCC[C@@H]1NCCCCN1C(=O)c2cccc3cccc(c23)C1=O`, the growth is 63.9%.

For the molecule `N=C(N)c1ccc(-c2ccc(-c3ccc(Cl)cc3Cl)o2)nc1`, the growth was 64.4%.

Regarding `O=C1N/C(=N/O)S/C1=C/c1cn(-c2ccccc2)nc1-c1ccccc1`, the growth was 95.6%.
